Compound activity (PubChem)
Luciferase inh: Firefly luciferase inhibition profiling of diverse chemical library using quantitative high-throughput screening. Luciferin 4-monooxygenase (Photinus pyralis), P08659. purified P. pyralis luciferase, luminescence, biochemical. Potency, µM (doses to about 115 µM), hits mostly inhibitors. 76,000 compounds, 2.5% hits. AID 1347043, 2019; note: % is set by controls: 0 for no effect and ±100 for the full control effect; nearly all actives have a fitted effect of over 65% in size
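Cell-free enzyme assay, 10nM P. pyralis luciferase, luciferin and ATP each at 10uM. Inhibition profiled over a 6-point titration, read as luminescence.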
GPT2 inhibitor: Primary qHTS assay for inhibitors of Glutamate pyruvate transaminase 2 (GPT2) | Recombinant GPT2, coupled pyruvate oxidase/HRP Amplex Red fluorescence | Potency, µM (series often up to 57.7 µM), for inactives: at the top dose activity change, negative = inhibition, actives largely listed as inhibitors | 100,000 compounds, 0.25% hits; note: % is set by controls: 0 for no effect and ±100 for the full control effect; nearly all actives have a fitted effect of over 60% in size
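Inhibition is scored from Amplex Red fluorescence generated when pyruvate oxidase and HRP act on pyruvate released by GPT2. Reactions contain 10ng/uL enzyme, 250uM a-KG and 2mM L-alanine and run 30 min at room temperature.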
3T3 cytotox: Cytotoxic Profiling in NIH 3T3 Cell Line of Diverse Libraries Using Quantitative High-Throughput Screening; 94,000 compounds, 4.3% hits; Potency, µM (top dose mostly 96.7 µM), without a hit: at the highest dose activity change, negative = cytotoxicity, actives largely listed as inhibitors; NIH 3T3 viability, CellTiter-Glo ATP luminescence, 48-72 h; AID 1345082, 2018; note: % is set by controls: 0 for no effect and ±100 for the full control effect; nearly all actives have a fitted effect of over 55% in size
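Luminescent ATP readout (CellTiter-Glo, 10 min RT) after 48 or 72 hr compound exposure of NIH 3T3 cells seeded at 400 cells/well in 1536-well format; quantitative HTS.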
hNpr1 antagonist: Natriuretic polypeptide receptor (hNpr1) antagonism - Primary qHTS. Atrial natriuretic peptide receptor 1 (Homo sapiens), P16066. HEK293 hNpr1 GloSensor cGMP, ANP-stimulated luminescence. Potency, µM (highest dose often 46.3 µM), for the others: at the highest dose activity change, negative = inhibition, actives largely listed as inhibitors. 76,000 compounds, 1.6% hits. AID 1347048, 2019; calls by dose curve; note: % is set by controls: 0 for no effect and ±100 for the full control effect; nearly all actives have a fitted effect of over 60% in size
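Compound pre-incubated 30 min at room temperature on GloSensor-loaded HEK293 cells stably carrying hNpr1 and the pGS-40F cGMP biosensor. Stimulation uses hNppA at 0.1 nM final; luminescence is taken at baseline and 20 min post-agonist.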
HEK293 tox: Cytotoxic Profiling in HEK 293 Cell Line of Diverse Libraries Using Quantitative High-Throughput Screening; 94,000 compounds, 6.6% hits; Potency, µM (highest dose often 115 µM), for the others: at the highest dose activity change, negative = cytotoxicity, actives largely listed as inhibitors; HEK 293 viability, ATP luminescence (CellTiter-Glo), 48-72 h; note: % is set by controls: 0 for no effect and ±100 for the full control effect; nearly all actives have a fitted effect of over 60% in size
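HEK 293 cells seeded at 250 cells/well were exposed to compound for 48 or 72 hr at 37 degree Celsius. Viability taken as ATP content by CellTiter-Glo luminescence.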
Npr1 antag conf: Natriuretic polypeptide receptor (hNpr1) antagonism - Confirmation. shares compounds with hNpr1 antagonist. HEK293 hNpr1 cGMP GloSensor luminescence, ANP-stimulated. Potency, µM (series often up to 57.6 µM), without a hit: at the highest dose activity change, negative = inhibition, hits mostly inhibitors. 1,400 compounds, 76% hits; calls by dose curve; note: nearly all actives have a fitted effect of over 70% in size
Npr2 selectivity: Natriuretic polypeptide receptor (hNpr2) antagonism - Subtype selectivity assay; HEK293 hNpr2 GloSensor cGMP luminescence, CNP-stimulated; 1,400 compounds, 67% hits; Potency, µM (doses to about 57.6 µM), without a hit: at the top dose activity change, negative = inhibition, usual class: inhibitors; shares compounds with hNpr1 antagonist; calls by dose curve; note: nearly all actives have a fitted effect of over 70% in size
FLuc counter: Natriuretic polypeptide receptor (hNpr1) antagonism - Confirmation firefly luciferase (FLuc) inhibition counterscreen; shares compounds with hNpr1 antagonist; purified FLuc enzyme, luminescence, Km substrate; Potency, µM (series often up to 57.6 µM), inactives show at the highest dose activity change, negative = inhibition, actives largely listed as inhibitors; 1,400 compounds, 0.7% hits; note: 0% is about no effect
GloSensor ctrl: Natriuretic polypeptide receptor (hNpr1) antagonism - Counterscreen GloSensor control cell line. shares compounds with hNpr1 antagonist. HEK293 GloSensor cGMP, SNP-stimulated, luminescence. Potency, µM (doses to about 57.6 µM), inactives show top-dose activity change, negative = inhibition, hits mostly inhibitors. 1,400 compounds, 69% hits. AID 1347051, 2019; calls by dose curve; note: % is set by controls: 0 for no effect and ±100 for the full control effect; nearly all actives have a fitted effect of over 70% in size
* marks the source's active call; other numbers are inactive results; [ ] = another dose, or the depositor's remark. An excerpt weighted towards active compounds, which were near 10% of everything screened. Unless noted, calls come from the whole dose curve; as a rule, active = well fitted curve in the direction sought with a large enough effect; inconclusive = small, poorly fitted or top-dose-only effect, or another doubt; inactive = no such curve, though single readings can be large; an effect the other way counts as inactive or inconclusive. Potency is the fitted concentration of half-maximal effect.

CC1=NS(=O)(=O)N(C)C=C1C(=O)OCc1nc(-c2ccc(OC(F)(F)F)cc2)no1 was read as Luciferase inh inactive, GPT2 inhibitor inactive, 3T3 cytotox inconclusive, hNpr1 antagonist 10µM*, HEK293 tox 40µM*, Npr1 antag conf 15µM*, Npr2 selectivity 14µM*, FLuc counter 2% and GloSensor ctrl 12µM*.
Screening CCO[C@H]1CN(C(=O)CCc2nc3c(C)c(C)ccc3[nH]2)C[C@@H]1O returned Luciferase inh inactive, GPT2 inhibitor -2%[11.5 µM], 3T3 cytotox 1%, hNpr1 antagonist 8% and HEK293 tox -3%.
Screening COc1cccc(-c2cc(C3CCN(S(=O)(=O)c4ccc(C(C)=O)cc4)CC3)[nH]n2)c1 returned Luciferase inh inactive, GPT2 inhibitor inactive, 3T3 cytotox inconclusive, hNpr1 antagonist 14µM*, HEK293 tox inconclusive, Npr1 antag conf 24µM*, Npr2 selectivity 24µM*, FLuc counter -2% and GloSensor ctrl 24µM*.
Screening Cc1ccc(F)cc1CN1CCOc2cc([S+](=O)([O-])N(C)C)ccc2C1 returned Luciferase inh inactive, GPT2 inhibitor inactive, 3T3 cytotox inconclusive, hNpr1 antagonist 35µM*, HEK293 tox 40µM*, Npr1 antag conf 40µM*, Npr2 selectivity 40µM*, FLuc counter -2%[86.2 µM] and GloSensor ctrl 35µM*.
Screening COc1ncccc1CN1CCC2(CC1)OC(=O)N(Cc1ccc(O)cc1)C2(C)c1ccccc1 (stereo unspecified) returned Luciferase inh inactive, GPT2 inhibitor 0%, 3T3 cytotox inconclusive, hNpr1 antagonist -26%, HEK293 tox inconclusive, Npr1 antag conf -29%, Npr2 selectivity inconclusive, FLuc counter 1% and GloSensor ctrl -2%.
For OC1CC(c2cc(N3CCC(Cc4noc(C5CC5)n4)CC3)ncn2)C1 (stereo unspecified) the results were Luciferase inh inactive, GPT2 inhibitor inconclusive, 3T3 cytotox inconclusive, hNpr1 antagonist 0.79µM*, HEK293 tox -52%, Npr1 antag conf 0.86µM*, Npr2 selectivity 1.2µM*, FLuc counter 1% and GloSensor ctrl 0.77µM*.
Cc1ccc(CN2CCc3nc(C(=O)NCc4ccccc4)oc3CC2)o1 was read as Luciferase inh inactive, GPT2 inhibitor -3%[88.5 µM], 3T3 cytotox inconclusive, hNpr1 antagonist 5%[70.6 µM] and HEK293 tox -16%[172 µM].
